Screening results deposited in PubChem BioAssay by several laboratories.
An excerpt weighted towards active compounds, which were near 4.1% of everything screened.
PolyA inh: inhibitors of polyadenylation in S. cerevisiae; S. cerevisiae SKY197-pL101 polyadenylation reporter, beta-gal luminescence; efflux-impaired pdr1/pdr3 knockout yeast; score 100 = 6 SD above DMSO; activity score, % at 12 µM; 0.02% of 300,000 active;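 active = lowest replicate activity score at least 50, where 100 means six control SD above control mean; inconclusive = lowest score under 50 but half or more replicates reach 50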;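 note: yeast exposed to compound for 9 h at 30 °C; higher score means more reporter readthrough which indicates perturbed polyadenylation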
IDE cell activ: activators of human insulin-degrading enzyme in cells. AID 493087. P14735. 0.073% of 340,000 active. activation, % at 5.96 µM. HEK cells, FAbeta-B cleavage, fluorescence polarization; 0% vehicle, 100% cell-free pure enzyme wells;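 active = activation above the mean of all tested compounds plus 3 SD, set per screening campaign, cut at about 17% in these data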
ALR H2O2 inh: inhibitors of human sulfhydryl oxidase ALR; purified ALR, DTT oxidation, H2O2 HRP-luminol luminescence; 3.8% of 290,000 active; P55789; inhibition, % (test concentration not listed);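 active = mean replicate inhibition above about 79%, with every replicate also reaching it, limit read from the data; inconclusive = only one of the two criteria met; inactive = mean below limit and not every replicate reaching it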
Target sequence (P55789 whole entry, looked up): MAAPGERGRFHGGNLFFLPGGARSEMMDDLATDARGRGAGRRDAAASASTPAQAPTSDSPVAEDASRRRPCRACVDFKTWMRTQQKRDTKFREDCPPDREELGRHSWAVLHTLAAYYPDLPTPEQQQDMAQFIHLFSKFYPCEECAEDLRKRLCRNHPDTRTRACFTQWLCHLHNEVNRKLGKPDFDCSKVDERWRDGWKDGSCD
PfM18AAP inh: blocks P. falciparum M18 aspartyl aminopeptidase. AID 1822. 1.2% of 290,000 active. recombinant PfM18AAP, H-Glu-NHMec fluorogenic cleavage. inhibition, % at 7.35 µM;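 active = inhibition above the campaign mean inhibition over all tested compounds plus 3 SD, cut at about 28% in these data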;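 note: 0% = plate median of test compound wells and 100% = 2 mM ZnCl2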
IDE inh: inhibitors of human insulin-degrading enzyme in cells; inhibition, % at 5.59 µM; AID 434962; P14735; 0.41% of 320,000 active; HEK cells, FAbetaB cleavage, fluorescence polarization;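 active = percent inhibition above the average of all tested compounds plus 3 SD, set per screening campaign, cut at about 16% in these data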;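 note: IDE supplied by intact live HEK cells; FP after avidin binding of uncleaved biotin substrate so inhibition keeps polarization high; 0% = DMSO wells and 100% = 60 µM reference IDE inhibitor Ii1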
CaV13 ICDI inh: Primary screen for inhibitors of IQ motif and Ca2+-dependent inactivation inhibitor domain binding in CACNA1D, Förster resonance energy transfer in living cells, …; 0.098% of 340,000 active; inhibition, % at 12.3 µM; AID 743397; HEK cells, CFP/YFP FRET ICDI-IQ, plate reader, 10 min; percent FRET-ratio fall versus neutral wells;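 active = mean replicate inhibition of at least 30% and at least 1% of replicates passing that level; inconclusive = only one of the two criteria is met; inactive = neither criterion is met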;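 note: 0% = median of the neutral control wells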
Numbers without * were called inactive; ? = inconclusive; . = no result given; + = active, no number.

SMILES	PolyA inh	IDE cell activ	ALR H2O2 inh	PfM18AAP inh	IDE inh	CaV13 ICDI inh
Cc1cccc(C)c1NC(=O)CCCSc1nnc(-c2ccc(F)cc2)n1-c1ccccc1	-2	2	96*	-11	1	-14
COc1ccc(NC(=O)C2CCCN(S(=O)(=O)c3ccc4c(c3)CCCN4C(C)=O)C2)cc1Cl (stereo unspecified)	4	-5	-4	-5	7	-3
Cc1c(C(=O)N2CCC3(CC2)CC(=O)c2ccccc2O3)cccc1[N+](=O)[O-]	-2	4	-2	.	-4	-1
Cc1cc(C(=O)CSc2ncnc3ccccc23)c(C)n1C1CC1	.	-3	98*	.	-2	-2
O=C(O)CCn1cc(/C=C2/NC(=S)N(c3ccccc3)C2=O)c(-c2ccccc2)n1	-14	4	97*	6	6	-6
C=CCOc1cccc(C2C(C(=O)c3cc4ccccc4o3)=C(O)C(=O)N2c2cc(C)on2)c1 (stereo unspecified)	-3	-6	-12	11	0	-4
Cc1ccc(NC2CCCN(C(=O)c3ccccc3-c3ncc[nH]3)C2)cc1C (stereo unspecified)	12	3	99*	1	6	-6
Cc1c(NC(=O)c2ncn[nH]2)cccc1-c1nc2ccccc2s1	7	5	9	1	2	-18
COc1ccccc1NC(=O)CN(Cc1ccco1)C(=O)c1ccc(N2CCCC2=O)cc1	.	3	.	.	4	-5
Cc1cccc(CSc2nc3[nH]ncc3c(=O)[nH]2)c1	-12	-2	2	14	2	1
CN=c1scc(C)n1/N=C/c1ccc(O)cc1	.	-1	99*	16	3	-1
Cc1ccc(S(=O)(=O)NNC(=S)Nc2ccc(Cl)cc2)cc1	1	-2	?	-3	-3	-2
CC(C)COc1ccc(Cc2cnc(N)nc2N)cc1	0	6	-2	-4	1	-5
CCN(CC(=O)N1CCCC1)S(=O)(=O)c1ccc(OC)cc1	-11	-3	2	-1	.	-3
O=[N+]([O-])c1cccc(/C=N/n2cnnc2)c1O	15	-2	-40	11	2	-9
C#CCN1CC(COc2ccccc2)Oc2cccc(Oc3ccc(C(C)C)cc3)c2S1(=O)=O (stereo unspecified)	.	.	.	.	.	-7
COc1ccc(C(=O)Nn2c(CCC(=O)O)ccc2-c2ccc(C)cc2)cc1OC	0	0	25	5	4	4
Cc1ccc2c(c1)c1nnc(SCC(=O)Nc3ccc(N(C)C)cc3)nc1n2CC(=O)O	-11	-3	100*	18	-3	11
CC1=C(CC(=O)O)c2cc(F)ccc2/C1=C/c1ccc(S(C)=O)cc1 (stereo unspecified)	3	5	-15	1	-3	-6
Cc1ccc(N(C(=O)c2csnn2)C(C(=O)NC2CCCC2)c2cccnc2)c(C)c1 (stereo unspecified)	-8	5	1	-9	-2	-5
CCCC(=O)NNc1c2ccccc2nc2ccccc12	23	-4	99*	4	-1	-4
CC(NC(=O)c1ccccc1)C(=O)N/N=C/c1ccc(O)cc1 (stereo unspecified)	-1	3	99*	7	4	13
O=C(CSCC(=O)OCC(=O)c1ccc(Br)cc1)Nc1ccc(Br)cc1	2	-5	25	0	3	-5
O=C(Nc1cccs1)NC1CCCC1	-1	-2	99*	-1	1	.
O=C(Cn1c(=O)oc2cc(S(=O)(=O)N3CCc4ccccc43)ccc21)NC1CCCC1	20	1	96*	-6	0	3
SMILES	PolyA inh	IDE cell activ	ALR H2O2 inh	PfM18AAP inh	IDE inh	CaV13 ICDI inh
O=C(NNC(=O)c1ccccc1O)c1ccc(Cl)c(S(=O)(=O)N2CCCCC2)c1	37	5	97*	.	-2	-6
CCN=c1scc(-c2cccs2)n1/N=C/c1cc(OC)ccc1O	.	1	.	-11	-2	-5
CCOc1ccc(C(CCc2ccccc2)NC(=O)c2ccccc2)cc1OCC (stereo unspecified)	22	3	1	1	2	-10
COc1ccc(/C=C/c2c([N+](=O)[O-])c(=O)n(C)c(=O)n2C)cc1OC	7	-3	-14	3	1	.
COc1ccc(C2/C(=C(/O)c3ccc4c(c3)CC(C)O4)C(=O)C(=O)N2CCN2CCOCC2)cc1 (stereo unspecified)	16	1	6	9	0	-6
Cc1ccccc1Cn1nnc(-c2ccc(F)cc2)n1	22	3	93*	-7	-2	-4
Cc1ccc(CNC(=O)/C(C#N)=C\c2ccc(N(C)C)cc2)cc1	-8	.	98*	3	9	.
O=c1c2c(-c3cccs3)csc2[nH]c(=S)n1-c1ccccc1	4	-2	90*	6	-4	-1
CC(Oc1ccc(Cl)cc1)c1ccn[nH]1 (stereo unspecified)	-2	7	-18	-7	0	-7
COCCCNC(=O)c1ccccc1Oc1ccccc1	10	4	98*	-18	0	-5
c1ccc(N2CCOCCOCCOCCOCCOCC2)cc1	-3	-1	96*	2	4	-2
COCc1c(C(=O)OCC(=O)NCc2ccco2)oc2ccccc12	.	0	17	.	-2	-2
COc1cccc(C=Nc2ccccc2C#N)c1O	-22	4	.	7	2	-3
COc1ccc(-c2nn(-c3ccccc3)cc2/C=C/C(=O)N2CCN(c3ccccn3)CC2)cc1	-11	-7	-22	-3	8	-4
COc1cc(OC)c(/C=C2\SC(=O)N(CC(=O)Nc3ccccc3F)C2=O)c(OC)c1	0	2	-11	-6	-7	-56
CCOC(=O)C(=NCC1CCCO1)NNc1cc(Cl)ccc1Cl (stereo unspecified)	5	2	99*	1	2	-2
COC(=O)C(CC(C)C)NC(=O)CSc1nc(-c2ccccc2)c(C#N)c(=O)[nH]1 (stereo unspecified)	-4	2	4	6	2	-3
O=C(CSCc1cc(=O)n2ccsc2n1)Nc1ccccc1	9	0	99*	-8	-3	-15
Cc1c2c(n3c(nc4ccccc43)c1C#N)N(CCN1CCOCC1)CC2	5	0	.	0	4	+
CCOC(=O)c1c(NC(=O)COC(=O)CCS(=O)(=O)c2ccc(C)cc2)sc(C)c1C	16	2	94*	7	5	-5
CC(C)c1ccc(/C=C2\SC(=O)N(CC(=O)NCCCn3ccnc3)C2=O)cc1	-1	-7	99*	2	0	-4
CCOc1ccccc1N1C(=O)CC(N(O)c2ccccc2)C1=O (stereo unspecified)	2	0	95*	-6	1	-7
Cc1ccc(SC/C(O)=C(\C#N)c2nc3ccccc3s2)cc1	2	6	72	8	7	-5
Cc1ccc(-c2csc(Nc3ccccc3)[n+]2CCc2ccccc2)cc1	0	4	-3	1	-1	-16
CN(Cc1nc2ccccc2c(=O)[nH]1)C(=O)c1cccc(S(=O)(=O)N2CCc3ccccc32)c1	.	-2	10	.	8	-2
SMILES	PolyA inh	IDE cell activ	ALR H2O2 inh	PfM18AAP inh	IDE inh	CaV13 ICDI inh
CCN(CC)c1ccc(N)cc1	.	3	97*	.	-3	.
COc1ccccc1NC(=S)Nc1ccccn1	-7	4	82*	21	-2	-6
CCCCOc1ccccc1N	25	2	-9	4	4	-4
C/C(=N\NC(=O)COc1ccc(C#N)cc1)c1ccc(N2CCOCC2)cc1	2	4	99*	0	6	-4
COc1ccccc1/C=C1\SC(=S)N(CCC(=O)Nc2ccc(C(=O)O)c(O)c2)C1=O	-12	3	59	5	-5	-3
N#Cc1ccccc1N1CCN(C(=O)c2ccc(NC(=O)c3ccc(Br)o3)cc2)CC1	.	-2	-19	.	3	.
COc1cc(/C=N/NC(=O)C(=O)N2CCCCCC2)ccc1O	6	-2	99*	1	-2	.
